Results from PubChem BioAssay AID1508600 (Functional Genomics Laboratory (NCATS/FGL), 2020).
Hit rate of the full screen: of about 53,000 sequences, about 3,700 (7%) were called active. Shown is part of a subset that was picked to be rich in actives. Unmarked numbers belong to inactive results.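 Rule for the calls: active = gene knockdowns whose robust z-score for IL-1 alpha signal is at least 2 or at most -2, so actives lie on both sides; inactive = the rest.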

Assay: Components of the Cytosolic LPS Sensing Pathway: Gene Identification via Genome-wide siRNA Screen;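 note: robust z of the log signal after scaling to non-targeting control siRNA wells of the plate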
Conditions: RAW264.7 macrophages, IL-1a HTRF, actives lie on both sides, screened at 100 nM (by protocol), cells primed 5 h with Pam3CSK4 first
Procedure, shortened: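 Read-out: IL-1a HTRF on supernatant, divided by plate negative-control median ×100, log-transformed and converted to robust z-score. Cells were RAW264.7 given 100 nM siRNA, Pam3CSK4-primed 5 hours, then LipidA-transfected 24 hour.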

Sequence	z-score
GACCCGCUGCUGCUCAAAUTT against Cdc42ep5	-0.178
CCAUCUACAAGUGUCCUUATT against Zfp276	-0.632
GGUCAGGUUGAGGACAUAATT against Vwa1	1.28
GGCGGUUAGACAUUAUGGATT against Plac9a	1.25
GCCUCACAGAUUGAUAAUATT against Akt3	-1.23
GGAUGUUAUUCAGUUUUCATT against BC051019	2.37 (active)
CCUGAAUGACCUAGGGCCUTT against Adam8	0.286
CCAGUAAAAAUUGAAGGCUTT against Capza2	0.565
GCACUGUUCGUUUUUGUUUTT against Astn1	0.275
GGCCAGUGUAUUUGACCUGTT against Slc22a18	-1.24
ACCUUUGUCCUUUUGUUGUTT against Defb15	2.01 (active)
GGUUCCUAUACCCAACGGUTT against Mrgpra7	-1.07
GCUAUUUAGUUAGUUGUGUTT against Acbd3	0.334
GCAAAAUUAUCAGUGAGGATT against Nt5c3b	-2.54 (active)
GGUCUGUGGAUUUAAACUUTT against Sestd1	0.931
GCGCAGGUUGGAUGAAUGUTT against Psme3	-0.433
GGUACUGGAAAGAAAUGAGTT against Exph5	0.356
CCUGAUCAACAAACCGGAUTT against Rfxank	1.29
GGAGAAAGUGGACAGGGCUTT against Jph4	0.00563
GCAUUGUCCGAGGUUUAUUTT against Tspan33	0.64
GGAGCUGACGUGCUACUUATT against Speg	2.6 (active)
GGAAGUGAUUCUGCUAUGUTT against Cenpn	-1.69
GCCCUGGAAAGGAUGUUUGTT against Hba-a1	-0.607

Sequence	z-score
CGACAAAAGCCACCUUUCGTT against Tm4sf4	-2.62 (active)
GGGCCUGUAAUGGUGUACATT against B230317F23Rik	2.56 (active)
GCUAGUCUACCCAAGUGACTT against Dennd6b	4.35 (active)
GGAACUAUUUUUUACCCAATT against Dclre1a	-0.497
GGGUUAUGAAGAGAAACUUTT against Gatad2b	0.236
GGAGAUGAUUUCCUACUUCTT against Rasgrp2	3.47 (active)
GGAAAAACUGGUCUAUCAATT against Polr3f	1.47
GGAUCUUCGUACUAGAGGCTT against Cenpx	0.0358
GGAAGAGAAAACAACAGUUTT against Phactr4	-1.26
CCAUGGCUUACGAGAGACATT against Mavs	-0.884
CGUAAAUAUGCCCGUAGUUTT against Bpifa1	0.31
GGCCAUUGCCUCUUCUACUTT against Plekha4	-0.225
CCAGGUGUAUAAUAAGAUGTT against Atp8b3	0.271
GCUUCAUAUAGACAAAGCCTT against Epo	-0.625
GGACUUCAGAGUGGACAUUTT against Sec16b	-0.19
GGACAUCCAACCGUACAUGTT against Ccnd2	0.247
GGUUUCCAGUAAGAUCUUATT against Mdn1	2.21 (active)
GGAAGAAUCUGUUACUUUUTT against Rad1	-0.693
CGUAUUCUGGUAGUGAAGGTT against Olfr1384	-2.3 (active)
GGACUCUCAAUGAUGAAUATT against Map7d3	1.85
GGUCAUCAACGUGCUAGAGTT against Nucb1	-1.3
GGUUUCAAGACAUUGAAAGTT against Arl14ep	-0.424
GGAGAAAUUCAAACAAGUATT against 4930503B20Rik	0.275

Sequence	z-score
CCUCCUAAGGAUGAAGAUUTT against Calml4	0.654
GGAUGUCUCCAUGAAGGAATT against Ccnb2	-1.12
GGAAGAAAAAUAUGCUUUCTT against Pls3	2.7 (active)
GGUUGUGAUCAAUUAUUCATT against Evl	1.27
GGUCAUUCAAGAGAUACUATT against Dennd10	-0.65
GGAGCUAACUGUCAAUGGATT against Usp17la	2.8 (active)
GGUGAAUACUUCAGAUACATT against Sult2b1	-0.362
GGAAAAGGCCGAUUUCGUGTT against Dixdc1	0.556
GGAAGUGCUGAAGGUGUACTT against Spire2	2.38 (active)
GGAAUGCAUGCUAAUUCAGTT against Thsd1	1.1
GGGUUUCUUCCCUGAGCUATT against Nxf7	-1.97
GCUCUACAUGAAAACACUGTT against Gpat4	-0.28
GCUAGAAGCCUGACAUUUUTT against Tbca	-0.538
CCUACCAGUUCCUAUUUAGTT against Alas2	0.452
CCAAUUAUGUGAGAAGUGATT against Snx24	0.463
GGUCAAGAUCCGAAGCUACTT against Cntn2	-0.749
GGCCUUAGGAAAAAAAAAGTT against Bad	0.956
GCCCUUGAACGGAGAAUAGTT against Brk1	-1.59
CCUACUACUUCGUUAUCCGTT against Chrna2	0.447
GGGUUUCUUGUUUCUUAGATT against Aldh6a1	-0.00669
GGCACCUUAAUGCUGACUUTT against Sdc4	-0.694
GGUAAAAUACUACCUGAGATT against Abca15	-0.0103
GGGACAUUAAUAAACCUGATT against Omg	-0.269
